Experimental findings from PubChem BioAssay AID504690 (Sanford-Burnham Center for Chemical Genomics, 2011) are described below.

Hit rate of the full screen: of about 350,000 compounds, about 2,700 (0.77%) were called active.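 Rule for the calls: active = inhibition reaching at least a set limit at 20 µM in the primary screen (cut at about 59% in these data); inactive = the rest.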 The entries come from a sample that favours actives as a whole.

In this assay the test system is glucose-6-phosphate dehydrogenase-6-phosphogluconolactonase (Plasmodium falciparum 3D7). The assay can be described thus: inhibition of malaria parasite G6PD (PfGluPho) – biochemical, fluorescence intensity, uHTS, primary screen (AID 504690).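 Note: 0% = DMSO wells with substrate and 100% = DMSO wells lacking glucose-6-phosphate.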 The following applies: PfGluPho enzyme, NADPH resazurin-diaphorase fluorescence; at 20 µM; hits give high values. In general terms: Alamar Blue is a resazurin reagent that responds to reducing activity.
In the case of `COC(=O)CSc1nc2c(c(C3CC=CCC3)c1C#N)CCC2` (configuration not stated), the inhibition is -38.4% (inactive).

In the case of `CN(C)c1cccc(C(=O)N2CCC(n3nccc3NC(=O)C3CCOC3)CC2)c1` (configuration not stated), the inhibition is 3.81% (inactive).

As to `CCCCN1Cc2c(nc3cc(-c4ccccc4)[nH]n3c2=O)C1=O`, the inhibition is -27.7% (inactive).

For the molecule `CN1CCN(c2ccc(NC(=O)c3ccc4c(c3)OCCO4)cc2Cl)CC1`, the inhibition was 68.3% (active).

With `CN1CCN(NC(=O)c2ccc(S(=O)(=O)N3CCCCCC3)cc2)CC1`, the inhibition is 5.23% (inactive).

Turning to `CCOc1cccc(/C=N/N2C(=O)CSC2=S)c1O`, the inhibition is 60.8% (active).

`CCc1nnc(NC(=O)CSc2nc3c(c(=O)n2-c2ccccc2OC)SCC3)s1`: the inhibition was 43% (inactive).

As for `CCCCN(C(=O)c1ccc(S(=O)(=O)N2CCOCC2)cc1)C1CCS(=O)(=O)C1` (configuration not stated), the inhibition was -2.48% (inactive).

As for `O=C(N/N=C/c1ccccn1)C12CC3CC(CC(C3)C1)C2`, the inhibition was -7.42% (inactive).

Regarding `Cc1cc(OCC(=O)Nc2nccs2)c2c(C)c(C)c(=O)oc2c1`, the inhibition was 0.15% (inactive).

On to `O=C(NCc1cccnc1)c1ccc(CS(=O)(=O)c2ccc(Br)cc2)o1`, for which the inhibition was -4.96% (inactive).

For the molecule `CCc1nonc1NC(=O)c1oc2ccc(Cl)cc2c1C`, the inhibition was -9.82% (inactive).

Regarding `O=C(CN1CCOCC1)Nc1ccccc1`, the inhibition was -18.6% (inactive).

As to `O=C1CCC(C(=O)OCC(=O)Nc2ccc(OC(F)F)cc2)=NN1`, the inhibition is 3.76% (inactive).

With `O=C1CSC(=S)N1/N=C/c1ccc(O)c([N+](=O)[O-])c1`, the inhibition was 18.4% (inactive).

Take `CC(C)(C)NC(=O)COc1ccc(CNc2ccc3[nH]c(=O)[nH]c3c2)cc1`: the inhibition was 94.7% (active).

Consider `CCOC(=O)C1CCCN(CCSc2ccc(C)cc2)C1` (configuration not stated), for which the inhibition is -1.97% (inactive).

`CCc1c(C)[nH]c(=S)c(C#N)c1C`: the inhibition is 60.6% (active).

Regarding `Cc1coc2c(O)cc3c(c12)OC1(N2CCCCC2)C(=O)NCCCC31` (configuration not stated), the inhibition was 101% (active).

Turning to `C/C(=N/NC(=O)c1cc(Cl)ccc1O)C12CC3CC(CC(C3)C1)C2`, the inhibition is 50.1% (inactive).

Take `COCC(=O)Nc1c(I)c(C(=O)NCC(O)CO)c(I)c(C(=O)N(C)CC(O)CO)c1I` (configuration not stated): the inhibition was -11% (inactive).

Consider `COc1ccccc1CCCNC(=O)C1CCC(=O)N(CCN2CCOCC2)C1` (configuration not stated), for which the inhibition is -4.18% (inactive).

With `COc1ccc(CCn2c(NN=C3CCCC3)nc3c2c(=O)[nH]c(=O)n3C)cc1`, the inhibition is 77.3% (active).

For the molecule `COc1ccc(-c2cc(C)nc3nc(N)nn23)cc1`, the inhibition was -2.23% (inactive).

In the case of `CC1CN(C(=S)Nc2ccc(S(N)(=O)=O)cc2)CC(C)O1` (configuration not stated), the inhibition was 13.9% (inactive).

In the case of `O=C1/C(=C\c2cccnc2)CN(Cc2ccccc2)C/C1=C\c1cccnc1`, the inhibition is 20.5% (inactive).

On to `CC(=O)c1cccc(NC(=O)COc2ccc(S(=O)(=O)N3CCOCC3)cc2)c1`, for which the inhibition was 3.48% (inactive).

Consider `CC(C)C(c1nnnn1C1CCCC1)N1CCN(c2ccccc2F)CC1` (configuration not stated), for which the inhibition is 1.8% (inactive).

On to `O=C1Nc2cc(C(=O)N3CCC(N4CCCCC4)CC3)ccc2S/C1=C\c1ccccc1`, for which the inhibition is -9.66% (inactive).

For `CC(C)c1cc(C(N)=O)c(NC(=O)c2cccc(COc3ccc(Br)cc3)c2)s1`, the inhibition was 17.7% (inactive).

As to `CC(C)(C)c1cc(=O)n2c(nc3ccccc32)[nH]1`, the inhibition is 12.8% (inactive).

On to `O=C(Nc1ccccc1C(=O)N1CCOCC1)C1CCC(=O)N1C1CCCC1` (configuration not stated), for which the inhibition was -1.14% (inactive).

For the molecule `O=C(O)C1CCCN1c1nc(Cl)ccc1[N+](=O)[O-]` (configuration not stated), the inhibition was 26.3% (inactive).

With `C=CC(=O)Nc1ccc(Nc2ccnc(Nc3ccc(N4CCN(C)CC4)cc3)n2)cc1`, the inhibition is 77.4% (active).

Regarding `COc1ccccc1-n1c(=S)[nH]c2c(sc(=S)n2-c2ccc(C)cc2C)c1=O`, the inhibition was 78.9% (active).

`Cc1ccc(CSCCNC(=O)CN(c2ccc(F)cc2)S(C)(=O)=O)cc1`: the inhibition was -11.7% (inactive).

Regarding `C#CCOCCOCCOCCNc1nc(N2CCN(C(=O)CCCCCCCCCCNC(=O)Cn3cc(CCCCCN)nn3)CC2)nc(N2CCN(C(=O)CCCCCCCCCCNC(=O)[C@H](CO)n3cc(CCCSC)nn3)CC2)n1`, the inhibition is 60% (active).

Regarding `O=C(Cc1ccccc1)N/N=C/c1ccc(Cl)cc1Cl`, the inhibition was 8.79% (inactive).

Take `O=C(COC(=O)Cc1ccc(F)cc1)Nc1cc(S(=O)(=O)N2CCOCC2)ccc1N1CCCC1`: the inhibition was -0.28% (inactive).

Turning to `CCN(C(=O)CSc1nnc(-c2ccncc2)o1)c1ccccc1`, the inhibition was -2.03% (inactive).

As for `Cc1csc2ncc(C(=O)N(Cc3ccccc3)c3ccccn3)c(=O)n12`, the inhibition is -14.5% (inactive).

Take `O=C1C(Cl)=C(Oc2ccccc2)C(=O)c2ccccc21`: the inhibition is 128% (active).

Regarding `Cc1cccc(OCC(=O)NCC(=O)N/N=C/c2ccc(N(C)C)cc2)c1`, the inhibition was 17.1% (inactive).

In the case of `O=C(C1CCC1)N1CCN(c2ccccc2)CC1`, the inhibition is -11.2% (inactive).

For `O=C(CN(CC1CCCO1)C(=O)CNS(=O)(=O)c1ccc(F)cc1)NCc1ccco1` (configuration not stated), the inhibition was 9.81% (inactive).

Regarding `COc1ccc(NC(=O)COC(=O)CNC(=O)C2CCCCC2)cc1`, the inhibition is -2.97% (inactive).

With `O=C(Nc1cccc(Cl)c1)Nc1ccccc1NS(=O)(=O)c1cccs1`, the inhibition is -1.49% (inactive).

`O=c1oc2ccccc2cc1-c1cn(-c2ccccc2)c(=S)[nH]1`: the inhibition was 64% (active).

`Oc1[nH]c2ccccc2c1N=Nc1c(F)c(F)c(F)c(F)c1F`: the inhibition was 0.03% (inactive).

In the case of `CC(C)NC(=O)/C(C#N)=C\c1ccc(N(C)C)c(Br)c1`, the inhibition is -1.04% (inactive).

For `COc1ccc(NC(=O)CN2C(=O)COc3ccc(S(=O)(=O)N4CCOCC4)cc32)c(OC)c1`, the inhibition is -0.58% (inactive).

For the molecule `Cc1c(NC(=O)CSc2cccc3cccnc23)c(=O)n(-c2ccccc2)n1C`, the inhibition is 6.71% (inactive).

In the case of `C=CCc1ccccc1OCC(=O)N/N=C/c1ccccc1OCC`, the inhibition is 105% (active).

Consider `Cc1cccn2c(CNCC(C)Oc3cccnc3)c(C(=O)N3CCOCC3)nc12` (configuration not stated), for which the inhibition was 9.53% (inactive).

With `CC(=O)Nc1sc2c(c1C(c1cccc(F)c1)N1CCN(CCO)CC1)CCCC2` (configuration not stated), the inhibition was 7.18% (inactive).

Consider `O=C(NN=Cc1ccc2c(c1)CCC2)c1ccccc1O`, for which the inhibition was -13.6% (inactive).

Regarding `O=C(CN1CCN(c2ccc(F)cc2)CC1)Nc1cccc(C(F)(F)F)c1`, the inhibition is 12.7% (inactive).

Take `C=C(C)CNC(=S)N/N=C/c1ccccc1OCC(=O)O`: the inhibition is 3.17% (inactive).

On to `Cc1ccc(NC(=O)OCCNC(=O)c2ccncc2)cc1`, for which the inhibition is -14.7% (inactive).

Regarding `CCN(CCCCOC(=O)c1ccc(OC)c(OC)c1)C(C)Cc1ccc(OC)cc1` (configuration not stated), the inhibition is -1.86% (inactive).

Turning to `COc1ccc(-n2c(C)cc(C(=O)COC(=O)c3cc(OC)c(OC)cc3NC(=O)c3cccs3)c2C)cc1`, the inhibition is -6.02% (inactive).

On to `COC(=O)CCc1sc(Nc2ccc(Br)cc2)nc1-c1ccc(OC)cc1`, for which the inhibition was 64.3% (active).

As for `O=C(CN1CCN(c2cccc(Cl)c2)CC1)Nc1ccc(S(=O)(=O)N2CCOCC2)cc1`, the inhibition was 7.9% (inactive).

In the case of `C/C(=N/NC(=O)C1COc2ccccc2O1)c1ccco1` (configuration not stated), the inhibition was -17.2% (inactive).

In the case of `CC1CCC2(CC1)NC(=O)N(CC(=O)c1ccc3c(c1)OCO3)C2=O` (configuration not stated), the inhibition is 6.6% (inactive).

Regarding `CC(=O)Nc1ccc(CC#N)cc1`, the inhibition was -8.66% (inactive).

Turning to `CC1(C)NC(=O)N(CC(=O)N2CCN(S(=O)(=O)c3ccccc3F)CC2)C1=O`, the inhibition is -13.8% (inactive).

In the case of `COC(=O)C(C(=O)Nc1cccc(Cl)c1C)C1CCCC1` (configuration not stated), the inhibition was 5.12% (inactive).

Take `CCC(C)NCCOCCOc1ccc(Br)cc1C` (configuration not stated): the inhibition was -3.69% (inactive).

`CN(C)C(=O)N=NC(=O)N(C)C`: the inhibition was 62.4% (active).

Turning to `Cc1ccc(OCCNC(=O)CNC(=O)c2ccc(C)c(C)c2)cc1`, the inhibition was -19.6% (inactive).

Regarding `O=C(NCc1cccc(CNC(=O)Nc2cccc(O)c2)c1)Nc1cccc(O)c1`, the inhibition is 11% (inactive).

In the case of `O=C(N/N=C\c1cccc(Br)c1)c1ccccc1-n1cccc1`, the inhibition is 77.6% (active).

Take `COc1ccccc1OCCC(=O)OCC(=O)NCc1ccccc1`: the inhibition is 9.79% (inactive).

`COC(=O)/C=C\C(=O)Nc1cccc([N+](=O)[O-])c1`: the inhibition is 45.2% (inactive).

As for `COc1ccc(CCN=C2SCC(=O)N2Cc2ccccc2)cc1OC`, the inhibition is -8.19% (inactive).

Turning to `Brc1ccc(C2=CC(c3ccco3)n3ncnc3N2)cc1` (configuration not stated), the inhibition is 23.3% (inactive).

With `CCOC(=O)N1CCC(NC(=O)c2ccc3nc(N4CCOCC4)sc3c2)CC1`, the inhibition is -2.75% (inactive).

Take `COC(=O)c1c(C)[nH]c(C)c1-c1ccc([N+](=O)[O-])cc1`: the inhibition was -17.8% (inactive).

For the molecule `FC(F)(F)c1cccc(-c2cc3ccccc3nc2N2CCCC2)c1`, the inhibition was 13.8% (inactive).

As for `COc1ccc(Cc2n[nH]c(=S)n2NC(=O)Nc2ccc(C)cc2)cc1`, the inhibition was 15.8% (inactive).

Turning to `Cc1ccc(S(=O)(=O)N2CCN(C(=O)CSc3cc(C)ccc3C)CC2)c(C)c1`, the inhibition was 13.7% (inactive).

`Cc1ccc(-n2c(N)c(C(=O)N3CCOCC3)sc2=S)c(C)c1`: the inhibition is -1.21% (inactive).

Regarding `Cc1ccc(-n2nc(C)c(/C=N/NC(=O)c3cccs3)c2Cl)cc1`, the inhibition was 18.2% (inactive).

Take `C=CCCC(=O)N1C[C@H]2CON(C)[C@H]2C[C@H]1c1cccc(Nc2ccccc2)c1`: the inhibition was 21.3% (inactive).

Regarding `O=C(CCN1CCCCC1)N=Nc1c(O)[nH]c2ccccc12`, the inhibition was 6.66% (inactive).

As for `Oc1c(C=Nc2cccc3nsnc23)ccc2ccccc12`, the inhibition is 64.6% (active).

On to `CC(C)n1cnc2c(NCc3ccccc3)cc(OCC3CCN(C)CC3)cc21`, for which the inhibition is 65.4% (active).

`COc1ccc(N2CCN(S(=O)(=O)c3cc(Br)cnc3N)CC2)cc1`: the inhibition is -12.2% (inactive).

On to `Cc1ccc(OCCOCCOc2ccc(Br)cc2/C=N\NC(=O)c2ccncc2)cc1`, for which the inhibition is 40.5% (inactive).

As to `Cc1ccc(C)c(NS(=O)(=O)c2c(C)[nH]c(C)c2C(=O)N2CCCCC2)c1`, the inhibition is -16.2% (inactive).

For the molecule `CC(C)[C@H](NC(=O)N1CCn2c1nc1ccccc12)C(=O)NCc1ccc2c(c1)OCO2`, the inhibition is 20.7% (inactive).

What is called inhibition is the drop in the measured response relative to a control, in per cent.
